Reference: the supplement of paper PMC10849652
Targets with a hit are over-represented here; the source holds about 7,900 in all. About 0.6% of all pairs of compound and target were hits.

How the values were obtained:
Experiment in all cases: log2 fold change, soluble protein after heating vs DMSO (PISA); higher = thermal stabilisation; K562 cells, 10 uM, 30 min; active = over 0.2 and 3.5 SD of the protein, either way, in both replicates (recomputed)
IRAK-1-4 Inhibitor I = compound: C1COCCN1CCN2C3=CC=CC=C3N=C2NC(=O)C4=CC(=CC=C4)[N+](=O)[O-] [IRAK-1-4 Inhibitor I]
How it was run: (§1)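 For each measurement, 10 μM compound was applied for 30 min to K562 cells at 2×10^6 cells/mL. Aliquots were heated for 3 min across 48°C-58°C, pooled, and extracted in PBS with 0.5% NP-40 at 4°C; the supernatant after 21,000xg for 90 min was soluble protein. This was quantified by TMTpro 16plex LC-MS/MS with channel sums equalised, and thermal stability was reported relative to control samples from duplicates, on a log2 fold-change scale.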

ibrutinib = compound: C=CC(=O)N1CCC[C@@H](n2nc(-c3ccc(Oc4ccccc4)cc3)c3c(N)ncnc32)C1 [ibrutinib]
How it was run: as §1

ralimetinib = compound: CC(C)(C)Cn1c(N)nc2ccc(-c3[nH]c(C(C)(C)C)nc3-c3ccc(F)cc3)nc21 [ralimetinib]
How it was run: as §1

[1] = compound: CC(C)C1=C2N=C(C=C(N2N=C1)NCC3=CC=CC=C3)NCCCCCCN
How it was run: as §1

[2] = compound: CC(C)C[C@@H](C=O)NC(=O)[C@H](CC(C)C)NC(=O)[C@H](CC(C)C)NC(=O)OCc1ccccc1
How it was run: as §1

pinometostat = compound: CC(C)N(C[C@H]1O[C@@H](n2cnc3c(N)ncnc32)[C@H](O)[C@@H]1O)[C@H]1C[C@@H](CCc2nc3cc(C(C)(C)C)ccc3[nH]2)C1 [pinometostat]
How it was run: as §1

[3] = compound: CC1=C(C(CC(=O)N1)C2=CC=C(C=C2)C(F)(F)F)C(=O)NC3=C(C=C4C(=C3)C=NN4)F
How it was run: as §1

[4] = compound: CC1=C(C=C(C=C1)NC(=O)C2=CC(=CC=C2)N(C)C)NC(=O)C3=CC=C(C=C3)O
How it was run: as §1

[5] = compound: CC1=NC(=CC=C1)C2=C(N=C(N2)C(C)(C)C)C3=CC4=NC=CN=C4C=C3
How it was run: as §1

vemurafenib = compound: CCCS(=O)(=O)Nc1ccc(F)c(C(=O)c2c[nH]c3ncc(-c4ccc(Cl)cc4)cc23)c1F [vemurafenib]
How it was run: as §1

[6] = compound: CCCc1cc(C)[nH]c(=O)c1CNC(=O)c1cc(-c2ccnc(N3CCN(C)CC3)c2)cc2c1cnn2C(C)C
How it was run: as §1

givinostat = compound: CCN(CC)Cc1ccc2cc(COC(=O)Nc3ccc(C(=O)NO)cc3)ccc2c1 [givinostat]
How it was run: as §1

barasertib = compound: CCN(CCCOc1ccc2c(Nc3cc(CC(=O)Nc4cccc(F)c4)[nH]n3)ncnc2c1)CCOP(=O)(O)O [barasertib]
How it was run: as §1

[7] = compound: CC1=C(C2=C(C=C1)C(=O)C3=CC=CC=C3N2CCCN)C
How it was run: as §1

[8] = compound: CC1=C(C=C(C=C1)NC(=O)C2=CC(=CC=C2)C(C)(C)C#N)NC3=CC4=C(C=C3)N=CN(C4=O)C
How it was run: as §1

[9] = compound: CC(=O)c1cnc2ccc(-c3cc(Cl)c(O)c(Cl)c3)nc2c1N[C@H]1CC[C@H](CN(C)C)CC1
How it was run: as §1

[10] = compound: CC(C)(O)CC(=O)NCCn1ccc2ncnc(Nc3ccc(Oc4cccc(C(F)(F)F)c4)c(Cl)c3)c21
How it was run: as §1

[11] = compound: CC1=CC=C(C=C1)SC2=C3C=C(SC3=CN=C2)C(=O)N
How it was run: as §1

Nexturastat A = compound: CCCCN(Cc1ccc(C(=O)NO)cc1)C(=O)Nc1ccccc1 [Nexturastat A]
How it was run: as §1

[12] = compound: CCCS(=O)(=O)Nc1ccc(F)c(C(=O)c2c[nH]c3ncc(Cl)cc23)c1F
How it was run: as §1

Measured: log2 fold change

DERPC (UniProt P0CG12)
inactive: IRAK-1-4 Inhibitor I -0.077 | ibrutinib 0.004 | ralimetinib 0.017 | [1] -0.003 | [2] -0.029 | pinometostat 0.161 | [3] 0.066 | [4] -0.052 | [5] 0.005 | vemurafenib 0.07 | [6] -0.029 | barasertib 0.012
active: givinostat 0.454

CTSS (UniProt P25774)
inactive: IRAK-1-4 Inhibitor I -0.023 | ralimetinib -0.026 | [2] 0.12 | pinometostat -0.001 | [7] 0.316 | [8] 0.032 | [4] -0.045 | [5] -0.068 | vemurafenib -0.053

DENND10 (UniProt Q8TCE6)
Sequence of UniProt Q8TCE6 (Q8TCE6 whole entry, looked up): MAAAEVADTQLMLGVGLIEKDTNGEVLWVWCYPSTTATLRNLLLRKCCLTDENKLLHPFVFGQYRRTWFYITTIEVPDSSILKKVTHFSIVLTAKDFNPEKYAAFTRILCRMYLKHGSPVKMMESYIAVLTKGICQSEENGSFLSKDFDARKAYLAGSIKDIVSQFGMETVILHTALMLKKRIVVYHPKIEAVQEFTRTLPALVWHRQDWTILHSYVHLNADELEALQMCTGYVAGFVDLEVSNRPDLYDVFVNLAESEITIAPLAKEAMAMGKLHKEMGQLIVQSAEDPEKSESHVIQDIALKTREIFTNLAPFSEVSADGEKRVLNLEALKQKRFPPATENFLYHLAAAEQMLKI
inactive: ibrutinib 0.037 | [9] 0 | ralimetinib -0.003 | [10] -0.025 | [1] -0.119 | [2] 0.016 | [3] 0.059 | [7] -0.185 | [8] 0.022 | [4] 0.036 | [11] 0.029 | Nexturastat A -0.119 | vemurafenib -0.023 | [12] 0.01 | [6] -0.023 | givinostat 0.131 | barasertib 0.036

DENND1A isoform 6 (UniProt Q8TEH3)
inactive: IRAK-1-4 Inhibitor I 0.121 | ibrutinib -0.003 | pinometostat -0.356 | [7] 0.113 | [11] 0.025 | [5] -0.009 | vemurafenib -0.119 | [12] 0.114 | barasertib 0.293

EEF2K (UniProt O00418)
inactive: ralimetinib 0.126 | [10] -0.047 | [1] -0.245 | [2] 0.169 | [4] 0.006 | [11] 0.043 | Nexturastat A 0.201 | vemurafenib 0.089 | [12] 0.157 | [6] 0.15 | givinostat -0.041

DDX27 (UniProt Q96GQ7)
Sequence of UniProt Q96GQ7 (Q96GQ7 whole entry, looked up): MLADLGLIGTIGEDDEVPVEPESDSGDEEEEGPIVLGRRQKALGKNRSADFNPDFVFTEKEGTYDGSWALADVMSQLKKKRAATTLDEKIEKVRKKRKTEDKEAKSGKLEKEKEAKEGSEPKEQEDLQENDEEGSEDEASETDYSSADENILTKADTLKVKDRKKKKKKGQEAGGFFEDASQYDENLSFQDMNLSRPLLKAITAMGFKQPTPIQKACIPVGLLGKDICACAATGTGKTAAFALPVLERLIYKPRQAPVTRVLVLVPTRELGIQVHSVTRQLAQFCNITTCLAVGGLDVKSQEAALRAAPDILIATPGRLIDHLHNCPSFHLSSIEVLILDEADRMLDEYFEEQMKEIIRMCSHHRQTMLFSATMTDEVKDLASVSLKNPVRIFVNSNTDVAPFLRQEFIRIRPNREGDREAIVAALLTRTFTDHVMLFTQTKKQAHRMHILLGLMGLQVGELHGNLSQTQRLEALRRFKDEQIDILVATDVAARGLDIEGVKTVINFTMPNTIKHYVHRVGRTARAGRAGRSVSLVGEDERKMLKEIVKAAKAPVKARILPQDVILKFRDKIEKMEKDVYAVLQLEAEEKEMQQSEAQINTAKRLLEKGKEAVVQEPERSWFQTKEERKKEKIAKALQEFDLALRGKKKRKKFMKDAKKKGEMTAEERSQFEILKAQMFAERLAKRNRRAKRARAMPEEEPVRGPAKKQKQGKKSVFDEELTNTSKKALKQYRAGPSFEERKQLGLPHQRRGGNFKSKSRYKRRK
inactive: IRAK-1-4 Inhibitor I -0.037 | [9] 0.115 | ralimetinib 0.04 | [10] 0.106 | [1] -0.177 | [2] 0.104 | pinometostat 0.311 | [3] -0.344 | [7] -0.351 | [8] -0.026 | [4] -0.057 | [5] -0.293 | Nexturastat A 0.249 | vemurafenib -0.25 | [6] -0.142 | givinostat 0.081

DCP2 (UniProt Q8IU60)
inactive: IRAK-1-4 Inhibitor I -0.372 | [9] -0.265 | ralimetinib 0.105 | [10] 0.147 | [2] 0.185 | pinometostat 0.038 | [7] -0.111 | [8] -0.134 | [4] -0.006 | [11] 0.016 | [5] -0.089 | Nexturastat A 0.174 | vemurafenib 0.064 | [12] 0.055

FAM117B (UniProt Q6P1L5)
inactive: IRAK-1-4 Inhibitor I 0.238 | [9] -0.593 | ralimetinib -0.177 | [10] -0.255 | [1] 0.144 | [2] 0.016 | pinometostat -0.175 | [7] 0.037 | [4] -0.035 | [5] -0.126 | Nexturastat A 0.394 | vemurafenib 0.043 | givinostat 0.212

DOP1A (UniProt Q5JWR5)
Sequence of UniProt Q5JWR5 (Q5JWR5 whole entry, looked up): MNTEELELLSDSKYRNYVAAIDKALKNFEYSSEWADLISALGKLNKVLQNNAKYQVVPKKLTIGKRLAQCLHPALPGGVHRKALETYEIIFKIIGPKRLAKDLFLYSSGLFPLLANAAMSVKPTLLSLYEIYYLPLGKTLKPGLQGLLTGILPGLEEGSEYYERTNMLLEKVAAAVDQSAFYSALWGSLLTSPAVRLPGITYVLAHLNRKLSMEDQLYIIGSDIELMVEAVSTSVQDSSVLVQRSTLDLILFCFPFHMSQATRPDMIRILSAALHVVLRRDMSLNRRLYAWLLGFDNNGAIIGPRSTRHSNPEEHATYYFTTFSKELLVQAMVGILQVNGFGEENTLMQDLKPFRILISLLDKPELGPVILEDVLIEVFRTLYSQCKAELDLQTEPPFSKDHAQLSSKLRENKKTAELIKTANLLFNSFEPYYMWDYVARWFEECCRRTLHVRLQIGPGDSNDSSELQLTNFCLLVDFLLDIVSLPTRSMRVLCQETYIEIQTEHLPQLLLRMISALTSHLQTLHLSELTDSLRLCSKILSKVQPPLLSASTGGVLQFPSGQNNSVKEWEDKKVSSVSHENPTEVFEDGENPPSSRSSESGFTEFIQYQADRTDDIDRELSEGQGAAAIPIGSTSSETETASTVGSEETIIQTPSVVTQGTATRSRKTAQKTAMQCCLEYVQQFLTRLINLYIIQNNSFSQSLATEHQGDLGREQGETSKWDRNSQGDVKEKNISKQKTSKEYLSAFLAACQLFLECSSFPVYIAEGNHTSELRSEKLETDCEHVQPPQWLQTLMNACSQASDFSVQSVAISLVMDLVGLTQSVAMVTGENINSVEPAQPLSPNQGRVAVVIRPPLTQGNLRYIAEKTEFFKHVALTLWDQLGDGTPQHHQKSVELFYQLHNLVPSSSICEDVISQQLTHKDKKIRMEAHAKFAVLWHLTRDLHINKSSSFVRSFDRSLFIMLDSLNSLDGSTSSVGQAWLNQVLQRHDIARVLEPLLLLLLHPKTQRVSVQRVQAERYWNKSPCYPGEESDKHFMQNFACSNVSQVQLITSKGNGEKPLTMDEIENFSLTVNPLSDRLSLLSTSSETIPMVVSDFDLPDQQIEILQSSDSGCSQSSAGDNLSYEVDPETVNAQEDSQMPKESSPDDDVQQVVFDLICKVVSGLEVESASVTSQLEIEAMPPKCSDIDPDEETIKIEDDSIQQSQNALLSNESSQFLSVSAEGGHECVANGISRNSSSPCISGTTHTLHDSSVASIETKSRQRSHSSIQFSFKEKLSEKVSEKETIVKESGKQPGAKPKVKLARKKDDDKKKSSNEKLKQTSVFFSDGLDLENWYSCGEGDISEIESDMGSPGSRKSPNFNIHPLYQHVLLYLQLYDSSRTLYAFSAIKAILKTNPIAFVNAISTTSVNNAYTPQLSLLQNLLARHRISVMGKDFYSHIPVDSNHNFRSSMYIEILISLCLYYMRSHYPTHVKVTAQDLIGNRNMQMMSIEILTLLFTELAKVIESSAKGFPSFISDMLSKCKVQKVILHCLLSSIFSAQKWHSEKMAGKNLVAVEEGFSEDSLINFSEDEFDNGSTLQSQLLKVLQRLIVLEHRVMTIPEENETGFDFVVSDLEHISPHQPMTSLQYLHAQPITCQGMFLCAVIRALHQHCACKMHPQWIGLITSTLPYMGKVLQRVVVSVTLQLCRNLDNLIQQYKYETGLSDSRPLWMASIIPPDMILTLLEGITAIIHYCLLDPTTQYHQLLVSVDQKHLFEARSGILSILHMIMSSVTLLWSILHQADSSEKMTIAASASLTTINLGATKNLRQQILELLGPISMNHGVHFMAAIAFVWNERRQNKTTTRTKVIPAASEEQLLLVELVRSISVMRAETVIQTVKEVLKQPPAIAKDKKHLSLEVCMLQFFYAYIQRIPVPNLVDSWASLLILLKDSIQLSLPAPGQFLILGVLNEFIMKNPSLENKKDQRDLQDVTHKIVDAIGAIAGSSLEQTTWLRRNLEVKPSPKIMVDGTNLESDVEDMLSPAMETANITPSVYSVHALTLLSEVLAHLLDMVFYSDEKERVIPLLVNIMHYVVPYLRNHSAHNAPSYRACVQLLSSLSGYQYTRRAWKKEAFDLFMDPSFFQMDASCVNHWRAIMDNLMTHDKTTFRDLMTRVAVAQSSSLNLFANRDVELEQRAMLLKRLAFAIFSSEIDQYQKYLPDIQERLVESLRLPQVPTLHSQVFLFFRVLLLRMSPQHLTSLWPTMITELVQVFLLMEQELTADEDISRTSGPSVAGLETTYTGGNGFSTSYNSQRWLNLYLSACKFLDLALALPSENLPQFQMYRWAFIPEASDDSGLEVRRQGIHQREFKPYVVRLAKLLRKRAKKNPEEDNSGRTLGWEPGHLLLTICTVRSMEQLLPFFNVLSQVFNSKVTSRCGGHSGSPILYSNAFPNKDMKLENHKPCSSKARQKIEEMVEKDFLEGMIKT
active: Nexturastat A 0.47
inactive: ibrutinib -0.093 | [10] -0.054 | [1] 0.092 | vemurafenib 0.045 | [6] -0.166 | givinostat 0.057 | barasertib -0.047

EEF1D isoform 3 (UniProt P29692)
inactive: [1] -0.27 | [7] 0.605 | [6] -0.674 | givinostat -0.236

EPHB4 (UniProt P54760)
Sequence of UniProt P54760 (P54760 whole entry, looked up): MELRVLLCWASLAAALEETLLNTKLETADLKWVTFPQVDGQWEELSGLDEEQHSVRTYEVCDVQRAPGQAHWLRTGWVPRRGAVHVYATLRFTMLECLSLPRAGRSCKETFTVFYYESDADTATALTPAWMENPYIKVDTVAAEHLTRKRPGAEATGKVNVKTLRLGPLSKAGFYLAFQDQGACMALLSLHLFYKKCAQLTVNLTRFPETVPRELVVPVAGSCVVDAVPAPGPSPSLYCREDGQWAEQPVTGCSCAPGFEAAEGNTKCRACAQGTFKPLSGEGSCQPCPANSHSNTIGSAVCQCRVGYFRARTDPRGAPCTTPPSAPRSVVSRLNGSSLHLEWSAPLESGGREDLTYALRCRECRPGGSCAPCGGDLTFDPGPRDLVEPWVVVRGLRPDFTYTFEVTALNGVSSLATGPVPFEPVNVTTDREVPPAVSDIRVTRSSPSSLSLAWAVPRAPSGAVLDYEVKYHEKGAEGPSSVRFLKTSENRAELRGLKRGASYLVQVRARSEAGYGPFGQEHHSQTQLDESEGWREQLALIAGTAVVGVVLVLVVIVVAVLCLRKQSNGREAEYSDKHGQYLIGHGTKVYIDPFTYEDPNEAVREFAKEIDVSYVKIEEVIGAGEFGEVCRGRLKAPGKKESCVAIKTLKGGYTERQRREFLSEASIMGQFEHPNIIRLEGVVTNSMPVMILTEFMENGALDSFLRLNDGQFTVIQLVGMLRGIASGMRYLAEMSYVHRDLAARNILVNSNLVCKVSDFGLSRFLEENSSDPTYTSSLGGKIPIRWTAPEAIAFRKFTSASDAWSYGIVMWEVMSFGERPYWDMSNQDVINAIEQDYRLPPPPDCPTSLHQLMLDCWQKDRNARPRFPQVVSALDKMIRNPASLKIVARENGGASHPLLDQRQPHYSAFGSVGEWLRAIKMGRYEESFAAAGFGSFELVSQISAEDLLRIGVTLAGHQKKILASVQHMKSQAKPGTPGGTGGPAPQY
inactive: ralimetinib 0.131 | [2] 0.241 | [8] 0.057 | [4] -0.07 | [11] 0.392 | [12] -0.126 | [6] 0.001

ELOVL5 isoform 2 (UniProt Q9NYP7)
inactive: ibrutinib -0.075 | [9] -0.032 | ralimetinib -0.058 | [10] -0.272 | [1] -0.348 | [2] -0.05 | [3] -0.027 | [7] 0.002 | [8] 0.079 | [4] 0.02 | [11] 0.002 | Nexturastat A -0.05 | vemurafenib 0.065 | [12] 0.03 | [6] -0.241 | givinostat -0.008 | barasertib 0.035

EIF4G1 (UniProt Q04637)
inactive: [9] -0.334 | [7] 0.067 | vemurafenib -0.071

EGR1 (UniProt P18146)
inactive: ibrutinib 0 | ralimetinib 0.042 | [10] 0.044 | [1] -0.452 | [2] 0.153 | [3] 0.188 | [7] -0.472 | [8] -0.128 | [4] -0.024 | [11] -0.404 | Nexturastat A 0.53 | vemurafenib 0.305 | [12] -0.13 | [6] -0.027 | givinostat -0.06 | barasertib -0.048
active: [9] -1.07

DLK1 (UniProt P80370)
inactive: IRAK-1-4 Inhibitor I 0.023 | [10] -0.034 | pinometostat 0.099 | [5] -0.033 | Nexturastat A -0.003 | vemurafenib -0.026

ERF (UniProt P50548)
Sequence of UniProt P50548 (P50548 whole entry, looked up): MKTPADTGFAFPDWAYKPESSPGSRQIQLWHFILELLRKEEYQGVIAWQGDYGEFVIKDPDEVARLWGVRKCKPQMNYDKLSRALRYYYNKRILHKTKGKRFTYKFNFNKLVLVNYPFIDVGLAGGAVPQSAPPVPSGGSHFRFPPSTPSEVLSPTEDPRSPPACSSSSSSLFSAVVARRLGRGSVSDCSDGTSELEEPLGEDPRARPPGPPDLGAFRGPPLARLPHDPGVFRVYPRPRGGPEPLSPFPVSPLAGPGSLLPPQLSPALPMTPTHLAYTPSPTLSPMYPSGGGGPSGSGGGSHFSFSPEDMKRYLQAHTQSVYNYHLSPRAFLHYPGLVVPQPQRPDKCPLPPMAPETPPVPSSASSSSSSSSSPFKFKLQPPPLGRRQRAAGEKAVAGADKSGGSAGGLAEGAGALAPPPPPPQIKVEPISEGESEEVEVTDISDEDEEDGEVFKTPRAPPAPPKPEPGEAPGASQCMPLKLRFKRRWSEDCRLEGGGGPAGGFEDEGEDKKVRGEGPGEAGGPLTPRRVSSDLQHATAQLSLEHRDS
inactive: [10] 0.093 | [1] 0.186 | [7] 0.094 | [8] -0.551 | Nexturastat A 0.033 | givinostat -0.133

ELAC1 (UniProt Q9H777)
inactive: IRAK-1-4 Inhibitor I 0.028 | [9] 0.027 | [10] 0.027 | [1] 0.116 | pinometostat -0.129 | [3] -0.01 | [8] 0.003 | [11] -0.051 | [5] -0.049 | Nexturastat A 0.011 | vemurafenib -0.017 | [12] 0.007 | givinostat -0.023

EPHX2 (UniProt E5RI53)
inactive: ibrutinib 0.085 | [10] 0.071 | Nexturastat A 0.029 | barasertib 0.094

FAM135A (UniProt Q9P2D6)
inactive: [10] 0.009 | [1] 0.051 | [3] -0.002 | [8] -0.178 | vemurafenib -0.042 | givinostat 0.131
active: Nexturastat A 0.5

DHRS13 (UniProt Q6UX07)
inactive: IRAK-1-4 Inhibitor I -0.275 | [9] -0.051 | ralimetinib 0.035 | [1] -0.007 | [2] 0.144 | pinometostat 0.224 | [3] -0.168 | [7] -0.085 | [8] -0.106 | [4] 0.027 | [5] -0.055 | vemurafenib -0.062 | [6] 0.084 | givinostat 0.249
